Measurements from PubChem BioAssay (EPA / NIEHS).
Inconclusive results are not listed. Activity calls are given as the source filed them. The calls were made as follows, unless noted: active = hit-call score of the fitted dose curve at least 0.9, where 1 is the maximum; inconclusive = response in the unintended direction; inactive = score below 0.9.

Tests used:
[1] = CCTE_Deisenroth_AIME_384WELL_CTox_Active: Cytotoxicity Assessment (CTOX) in CCTE's 384-well Estrogen Receptor Transactivation Assay with AIME metabolic competence (metabolism positive), Deisenroth Lab (AID 2284037);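 also: chemicals first conditioned 2 h by alginate-bound induced rat liver S9 before cells; activity means signal loss indicating cell death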
How it was run: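 Chemicals pre-incubated 2 hours with alginate-immobilised phenobarbital/beta-naphthoflavone-induced male Sprague Dawley rat liver S9, then conditioned medium applied 24 hour to VM7Luc4E2 cells. Viability by fluorogenic protease substrate; 10-point series 0.002 - 200 uM.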

[2] = target: Estrogen receptor (Homo sapiens) (UniProt P03372); experiment: CCTE_Deisenroth_AIME_384WELL_LUC_Inactive: CCTE's 384-well Estrogen Receptor Transactivation Assay without AIME metabolic competence (ERTA luciferase; metabolism negative), Deisenroth Lab (AID 2284038);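 also: VM7Luc4E2 breast cells given medium preincubated 2 h with S9-free microspheres; hits raise estrogen receptor luciferase signal so potencies reflect agonists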
How it was run: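 Metabolism-negative mode: chemicals (10-point, 0.002–200 uM) held 2 h with alginate-water microspheres, then conditioned medium applied to VM7Luc4E2 cells for 24 h. Luciferase induction referenced to 17beta-estradiol.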

[3] = CCTE_Deisenroth_AIME_384WELL_CTox_Inactive: Cytotoxicity Assessment (CTOX) in CCTE's 384-well Estrogen Receptor Transactivation Assay without AIME metabolic competence (metabolism negative), Deisenroth Lab (AID 2284039);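 also: cell viability via live-cell protease substrate cleaved to fluorescent probe; cells exposed 24 h to medium preincubated 2 h with alginate-water beads without S9; loss of fluorescence signal means loss of viability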
How it was run: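 Fluorescence from a live-cell protease substrate, read after 24 h in VM7Luc4E2 cells, indicated viability. Test medium came from a 2 h AIME step without hepatic S9 (alginate-water microspheres); concentrations spanned 0.002 - 200 uM, single technical replicate per run.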

[4] = target: Estrogen receptor (Homo sapiens) (UniProt P03372); experiment: CCTE_Deisenroth_AIME_384WELL_LUC_Shift: CCTE's 384-well Estrogen Receptor Transactivation Assay with AIME metabolic competence data shift (ERTA luciferase; difference in metabolism positive and negative), Deisenroth Lab (AID 2284041; active = hit-call score of the fitted dose curve at least 0.9, where 1 is the maximum; inactive = score below 0.9;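 also: shift is response with S9 minus without S9 so positive means metabolism raised ER signal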)
How it was run: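 Chemicals (0.002–200 uM, 10 points) pre-incubated 2 h with alginate-encapsulated induced male Sprague Dawley rat liver S9 or S9-free, then medium applied 24 h to VM7Luc4E2 cells; luciferase. Endpoint is per-concentration difference, S9-positive minus negative.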

[5] = CCTE_Shafer_MEA_dev_active_electrodes_number: CCTE's Neural Network Formation Assay for Number of Active Electrodes, Shafer Lab (AID 2284040);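 as to AC50: potency for loss of active electrodes versus DMSO so lower counts are hits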
How it was run: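 Primary rat cortical neurons on 16-electrode MEA wells, exposed from day 0 through day 12 with compound renewed at DIV 5 and 9 feeds. Active electrodes (mean firing ≥5 spikes/min) counted at DIV 5, 7, 9, 12; trapezoidal AUC across days, loss-of-signal versus DMSO.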

[6] = CCTE_Shafer_MEA_dev_burst_rate: CCTE's Neural Network Formation Assay for Burst Rate, Shafer Lab (AID 2284042; active = hit-call score of the fitted dose curve at least 0.9, where 1 is the maximum; inactive = score below 0.9;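 as to AC50: potency for loss of burst rate below DMSO control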)
How it was run: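 Developmental network assay measuring how 12-day exposure of rat cortical neuron cultures alters bursting on extracellular MEA recordings. Values are AUC of well-mean burst rate across four recording days, relative to DMSO vehicle.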

[7] = CCTE_Shafer_MEA_dev_bursting_electrodes_number: CCTE's Neural Network Formation Assay for Number of Bursting Electrodes, Shafer Lab (AID 2284043);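 as to AC50: potency is for loss of bursting electrodes relative to DMSO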
How it was run: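 Primary rat cortical neurons plated on 16-electrode MEA wells, exposed from day 0 with compound renewed at DIV 5 and 9. Electrodes bursting ≥1 burst per 2 min counted on days 5, 7, 9 and 12; trapezoidal AUC across days, fitted for loss versus DMSO.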

[8] = CCTE_Shafer_MEA_dev_per_burst_interspike_interval: CCTE's Neural Network Formation Assay for Burst Interspike Interval, Shafer Lab (AID 2284044; active = hit-call score of the fitted dose curve at least 0.9, where 1 is the maximum; inactive = score below 0.9;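 also: mean spike spacing inside bursts as AUC over recordings on days 5 7 9 12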;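 as to AC50: potency for a decrease of within-burst interspike interval below DMSO level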)
How it was run: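 Mean interspike interval within single-electrode bursts, averaged over bursting electrodes, from rat cortical cultures on MEA plates recorded on days 5, 7, 9 and 12. Continuous compound exposure from plating; trapezoidal AUC fitted downward relative to DMSO.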

[9] = CCTE_Shafer_MEA_dev_burst_duration_mean: CCTE's Neural Network Formation Assay for Mean Burst Duration, Shafer Lab (AID 2284045; active = hit-call score of the fitted dose curve at least 0.9, where 1 is the maximum; inactive = score below 0.9)
How it was run: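 Primary rat cortical neurons on 48-well 16-electrode MEA plates, exposed from day 0 with renewal at DIV 5 and 9; spontaneous activity recorded on days 5, 7, 9, 12. Well-mean burst duration across bursting electrodes, collapsed as trapezoidal AUC; DMSO baseline.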

[10] = CCTE_Shafer_MEA_dev_interburst_interval_mean: CCTE's Neural Network Formation Assay for Mean Interburst Interval, Shafer Lab (AID 2284046; active = hit-call score of the fitted dose curve at least 0.9, where 1 is the maximum; inactive = score below 0.9;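 also: well-mean interburst interval of bursting electrodes as AUC over four recording days; curve fitted for decrease in interburst interval relative to DMSO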)
How it was run: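 Network formation assay in primary rat cortical cultures, exposed from DIV 0 to 12. Mean interburst interval per well, integrated as AUC over four recordings.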

[11] = CCTE_Shafer_MEA_dev_inter_network_spike_interval_mean: CCTE's Neural Network Formation Assay for Mean Inter-network Spike Interval, Shafer Lab (AID 2284047; active = hit-call score of the fitted dose curve at least 0.9, where 1 is the maximum; inactive = score below 0.9)
How it was run: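 Compound was given at plating to primary rat cortical neurons and renewed with full medium changes on DIV 5 and 9. Extracellular activity was recorded on days 5, 7, 9, 12; AUC values were fitted for loss relative to DMSO control.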

[12] = CCTE_Shafer_MEA_dev_network_spike_number: CCTE's Neural Network Formation Assay for Number of Network Spikes, Shafer Lab (AID 2284048; active = hit-call score of the fitted dose curve at least 0.9, where 1 is the maximum; inactive = score below 0.9;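 as to AC50: fit as a loss of signal meaning fewer network spikes than DMSO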)
How it was run: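 Primary rat cortical neurons on PEI/laminin 48-well MEA plates, dosed from plating day 0 for 12 days, renewed at DIV 5 and 9. Network spike counts recorded DIV 5, 7, 9, 12, collapsed as trapezoidal AUC; DMSO baseline.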

[13] = CCTE_Shafer_MEA_dev_per_network_spike_spike_number_mean: CCTE's Neural Network Formation Assay for Mean Number of Spikes in a Network Spike, Shafer Lab (AID 2284053; active = hit-call score of the fitted dose curve at least 0.9, where 1 is the maximum; inactive = score below 0.9;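 as to AC50: fitted as decrease in spikes per network spike relative to DMSO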)
How it was run: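 First, rat cortical cells (1.5 x 10^5/well) were seeded onto MEA wells; second, dosing began at plating and was refreshed on DIV 5 and 9; finally, network-spike spike counts across DIV 5–12 were summarized as AUC.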

[14] = CCTE_Shafer_MEA_dev_per_network_spike_spike_percent: CCTE's Neural Network Formation Assay for Percent of Spikes in a Network Spike, Shafer Lab (AID 2284054; active = hit-call score of the fitted dose curve at least 0.9, where 1 is the maximum; inactive = score below 0.9)
How it was run: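 Rat primary cortical neurons were grown on 48-well MEA plates (16 electrodes/well), exposed from plating day 0 through day 12, with treatment renewed on DIV 5 and 9. Percent of spikes within 0.05 s network-spike peaks was measured, summarised as AUC across days 5, 7, 9, 12.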

[15] = CCTE_Shafer_MEA_dev_LDH: CCTE's Lactate Dehydrogenase Assay for Cytotoxicity in the Neural Network Formation Assay, Shafer Lab (AID 2284068);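 also: exposure for twelve days from plating with re-dosing on DIV 5 and 9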
How it was run: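 Developing rat cortical networks on MEA plates are exposed to compound for 12 days from plating. LDH activity is measured spectrophotometrically, with DMSO as baseline.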

DIO2 (gene 1734) = experiment: CCTE_GLTED_hDIO2: CCTE's human Deiodinase 2 (DIO2) Inhibition Assay, Great Lakes Toxicology and Ecology Division (GLTED) Lab (AID 2284050)
How it was run: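 hDIO2 enzyme + test chem, 3 h → free iodide from substrate; step 2: Sandell-Kolthoff (Ce IV reduction by As, iodide-catalysed), spectrophotometric read. Triplicate plates; DMSO = baseline.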

DIO3 (gene 1735) = experiment: CCTE_GLTED_hDIO3: CCTE's human Deiodinase 3 (DIO3) Inhibition Assay, Great Lakes Toxicology and Ecology Division (GLTED) Lab (AID 2284055);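 also: potency is for inhibition seen as loss of released iodide signal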
How it was run: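 Absorbance from the Sandell-Kolthoff reaction reports iodide released by human DIO3 during a 3-hour incubation with chemical. Inhibition scored as signal loss against DMSO controls.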

[16] = CCTE_Shafer_MEA_acute_AB: CCTE's Alamar Blue Assay for Cytotoxicity in the Neural Acute Assay, Shafer Lab (AID 2284069);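 also: active compounds lower the viability signal compared with DMSO wells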
How it was run: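 Cytotoxicity endpoint for acute MEA exposures of primary rat cortical neurons on day 13 or 15. Resazurin reduction is read fluorescently at 544/590 nm, with DMSO as the negative-control baseline.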

Measured: AC50

Estrogen receptor (Homo sapiens), sequence (P03372 whole entry, looked up): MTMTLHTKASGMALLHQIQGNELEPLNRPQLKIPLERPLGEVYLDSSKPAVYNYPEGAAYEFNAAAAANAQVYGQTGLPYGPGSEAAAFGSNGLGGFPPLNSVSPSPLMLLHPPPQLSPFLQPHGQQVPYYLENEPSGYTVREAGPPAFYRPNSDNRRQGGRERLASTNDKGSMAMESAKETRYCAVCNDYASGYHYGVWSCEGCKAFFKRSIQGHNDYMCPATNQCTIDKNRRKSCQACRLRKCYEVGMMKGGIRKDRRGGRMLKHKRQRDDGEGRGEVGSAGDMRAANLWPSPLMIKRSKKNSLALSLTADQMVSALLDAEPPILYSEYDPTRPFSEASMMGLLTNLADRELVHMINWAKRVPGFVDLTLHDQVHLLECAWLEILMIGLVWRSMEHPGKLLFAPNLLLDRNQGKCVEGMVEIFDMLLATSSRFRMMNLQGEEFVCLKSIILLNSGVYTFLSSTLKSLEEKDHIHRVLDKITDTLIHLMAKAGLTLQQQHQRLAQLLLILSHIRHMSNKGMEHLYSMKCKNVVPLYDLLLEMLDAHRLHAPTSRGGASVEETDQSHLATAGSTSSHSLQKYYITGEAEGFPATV

COC(=O)NC(=S)Nc1ccccc1NC(=S)NC(=O)OC
inactive: [1] | [2] | [3] | [4]

COc1ccc(-c2ccccc2)cc1NNC(=O)OC(C)C
active: [1] 79.5 µM | [3] 77.9 µM
inactive: [2] | [4]

CCCC(=NOCC)C1=C(O)CC(CC(C)SCC)CC1=O (centres undefined)
inactive: [2] | [3] | [4]

COP(=S)(OC)Oc1ccc([N+](=O)[O-])c(C)c1
inactive: [1] | [2] | [3] | [5] | [4] | [6] | [7] | [8] | [9] | [10] | [11] | [12] | [13] | [14] | [15]

CCCCOCN(C(=O)CCl)c1c(CC)cccc1CC
active: DIO2 (gene 1734) 17.6 µM | DIO3 (gene 1735) 37.6 µM
inactive: [1] | [4]

CCC(C)n1c(=O)[nH]c(C)c(Br)c1=O (centres undefined)
inactive: [1] | [2] | [4]

CCCCC(C#N)(Cn1cncn1)c1ccc(Cl)cc1 (centres undefined)
inactive: [1] | [4]

CC(C)=CC1C(C(=O)OCc2coc(Cc3ccccc3)c2)C1(C)C (centres undefined)
inactive: [1] | [2] | [3] | [5] | [6] | [7] | [8] | [9] | [10] | [11] | [12] | [13] | [14] | [16]
active: DIO2 (gene 1734) 38.5 µM | DIO3 (gene 1735) 40.5 µM | [15] 14.1 µM

CCOC(=O)C(C)OC(=O)c1cc(Oc2ccc(C(F)(F)F)cc2Cl)ccc1[N+](=O)[O-] (centres undefined)
active: [3] 100 µM
inactive: [1] | [2] | [5] | [4] | [6] | [7] | [8] | [9] | [10] | [11] | [12] | [13] | [14] | [15] | [16]

C=C(C)CN(CC)c1c([N+](=O)[O-])cc(C(F)(F)F)cc1[N+](=O)[O-]
inactive: [1] | [2] | [3] | [4] | [9] | [11] | [16]
active: [5] 16.9 µM | [6] 13.3 µM | [7] 16.4 µM | [8] 22.1 µM | [10] 22.2 µM | [12] 23.2 µM | [13] 14.1 µM | [14] 23.2 µM | [15] 14.5 µM
